From PubChem BioAssay come the findings set out here.

Experiment [1] deals with PRMT1 (protein arginine N-methyltransferase 1). Nature of the experiment: PRMT1 binders on small-molecule microarrays, primary screen, biochemical, small-molecule microarray, 635 nm fluorescence (AID 1088).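 Note: binding of Prmt1 protein to compounds spotted on small-molecule microarray slides.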 The note with it: small-molecule microarray binding, higher = more signal.
A short description of experiment [2]: yeast growth modulation, basal conditions, primary screen, YJM789 clinical isolate, OD600, 24 h (AID 1089).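 Note: growth of clinical yeast isolate S. cerevisiae YJM 789 seeded 1000 cells per well; test concentration not given here.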 The note with it: S. cerevisiae YJM789 growth, higher = more signal, called active from +8 up or from −8 down.
Experiment [3] can be described thus: fission yeast growth modulation, primary screen, strain 972, OD600, 24 h, no modulator (AID 1090).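 Note: basal condition with compound alone and no growth modifier present; test concentration not given here.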 The note with it: S. pombe 972 growth, higher = more signal, called active from +8 up or from −8 down.
A short description of experiment [4]: S. cerevisiae growth modulation with rapamycin, primary screen, strain BY4716, OD600, 96 h (AID 1091). Note: test concentration not given here. The following applies: higher = more signal, called active from +8 up or from −8 down.
Experiment [5] addresses Torsin-1A-interacting protein 2 (Homo sapiens) (UniProt Q8NFQ8). Nature of the experiment: LULL1 binders on small-molecule microarray, primary screen, cell lysate, human LULL1 lysate, 635/667 nm fluorescence (AID 1092).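 Note: probe is lysate of COS7 cells overexpressing human LULL1; score merges per-feature 667 nm fluorescence with signal-to-noise.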 The following applies: hLULL1 lysate binding, 635 nm fluorescence, higher = more signal.
Experiment [6] is described as follows: E. coli growth modulation, two-sided OD650, primary screen, E. coli filamentation project, strain DRC41, 24 h (AID 1093).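 Note: MC1000 strain lacking acrAB efflux and sulA so SOS filamentation is blocked; test concentration not given here.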 The following applies: OD650, 24 h, higher = more signal, called active from +8 up or from −8 down.
Experiment [7] is described as follows: small-molecule microarray binders of probe aLefty2, primary screen, biochemical, biotinylated probe, 635/667 nm fluorescence (AID 1094).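 Note: score merges spot fluorescence near 667 nm with spot signal-to-noise ratio.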 The following applies: higher = more signal.
The subject of experiment [8] is Noggin (protein binding on small-molecule microarray). In words: Noggin binders on small-molecule microarray, primary screen, biochemical, 635/667 nm fluorescence (AID 1095).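 Note: score merges 667 nm feature fluorescence with signal to noise over triplicate slides.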 The note with it: 635 nm fluorescence, higher = more signal.
Experiment [9] deals with Neurogenic locus notch homolog protein 3 (Homo sapiens) (UniProt Q9UM47). In words: NOTCH3 binders on small-molecule microarray, primary screen, biochemical, 635/667 nm fluorescence (AID 1096). The note with it: NOTCH3 binding, 635 nm fluorescence, higher = more signal.
The nature of experiment [10]: small-molecule microarray binders of probe aEGFR, primary screen, biochemical, biotinylated probe, 635/667 nm fluorescence (AID 1097).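 Note: probe is a biotinylated anti-EGFR antibody binding compounds printed on slides; score combines fluorescence near 667 nm and signal to noise of each spot.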 The note with it: higher = more signal.
For experiment [11], the system named is Plasmodium falciparum Sir2 (PF13_0152, Sir2A). In words: pfSir2 binders on small-molecule microarrays, primary screen, biochemical, small-molecule microarray, 635 nm fluorescence (AID 1098).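 Note: score merges spot fluorescence intensity with its signal-to-noise ratio.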 The following applies: small-molecule microarray binding, fluorescence 635 nm; higher = more signal.
A short description of experiment [12]: small-molecule microarray binders of probe aDKK1, primary screen, biochemical, biotinylated probe, 635/667 nm fluorescence (AID 1099).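 Note: score merges 667nm spot fluorescence with signal to noise across triplicate slides; reference of the scale not given here.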 The note with it: higher = more signal.
Experiment [13] in a line: small-molecule microarray binders of probe aCHRDL2, primary screen, biochemical, biotinylated probe, 635/667 nm fluorescence (AID 1100). The note with it: higher = more signal.
Experiment [14] is described as follows: splicing luciferase reporter signal modulators, primary screen, spliceosome inhibition project, cell-based, HEK293, splice +/- reporter (AID 1101).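 Note: HEK293 cells carrying a splicing-competent luciferase reporter gene; test concentration not given here.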 The following applies: luminescence, 24 h, higher = more signal, called active from +8 up or from −8 down.
For experiment [15], the target named is Fibroblast growth factor 10 (Homo sapiens) (UniProt O15520). Nature of the experiment: FGF10 binders on small-molecule microarrays, primary screen, biochemical, small-molecule microarray, 635 nm fluorescence (AID 1102). The following applies: FGF10 binding, fluorescence 635 nm, higher = more signal.
The subject of experiment [16] is glycogen synthase kinase-3 (GSK3A per assay name; protocol says GSK3B). In words: GSK3 binders on small-molecule microarrays, primary screen, biochemical, small-molecule microarray, 635 nm fluorescence, GSK3A (AID 1103). Note: the record names both GSK3A and GSK3B. The note with it: small-molecule microarray binding, fluorescence 635 nm; higher = more signal.
Experiment [17] deals with Epidermal growth factor receptor (Homo sapiens) (UniProt P00533). Nature of the experiment: EGFR binders on small-molecule microarrays, primary screen, biochemical, small-molecule microarray, 635 nm fluorescence (AID 1104).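 Note: score merges 667 nm emission intensity with spot signal to noise over triplicate slides.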 The following applies: EGFR binding, higher = more signal.
The target in experiment [18] is Follistatin-related protein 3 (Homo sapiens) (UniProt O95633). In words: FSTL3 binders on small-molecule microarrays, primary screen, biochemical, small-molecule microarray, 635 nm fluorescence (AID 1105).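 Note: score merges emission near 667 nm and signal to noise per printed spot across three slides.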 The note with it: FSTL3 binding, higher = more signal.
For experiment [19], the target named is Dickkopf-related protein 1 (Homo sapiens) (UniProt O94907). In words: DKK1 binders on small-molecule microarrays, primary screen, biochemical, small-molecule microarray, 635 nm fluorescence scan (AID 1106).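 Note: score merges emission near 667 nm with signal to noise over three replicate slides.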 The note with it: DKK1 binding, higher = more signal.
In experiment [20] the test system is Inhibin beta A chain (activin A). Nature of the experiment: INHBA (activin A) binders on microarrays, primary screen, biochemical, small-molecule microarray, 635 nm fluorescence scan (AID 1107).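 Note: mouse activin A protein probed at 4.33 µg/mL on printed slides; score merges bound-protein fluorescence near 667 nm with spot signal-to-noise.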 The following applies: small-molecule microarray binding, higher = more signal.

Calls of active or inactive are those of the source.

Dickkopf-related protein 1 (Homo sapiens), sequence (O94907 whole entry, looked up): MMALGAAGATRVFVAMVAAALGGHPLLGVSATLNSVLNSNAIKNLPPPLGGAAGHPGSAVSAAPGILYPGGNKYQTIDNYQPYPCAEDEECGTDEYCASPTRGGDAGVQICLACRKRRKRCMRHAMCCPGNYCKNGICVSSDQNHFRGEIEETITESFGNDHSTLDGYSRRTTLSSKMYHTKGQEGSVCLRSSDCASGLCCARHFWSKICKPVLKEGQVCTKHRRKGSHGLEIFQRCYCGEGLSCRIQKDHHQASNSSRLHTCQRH
Fibroblast growth factor 10 (Homo sapiens), sequence (O15520 whole entry, looked up): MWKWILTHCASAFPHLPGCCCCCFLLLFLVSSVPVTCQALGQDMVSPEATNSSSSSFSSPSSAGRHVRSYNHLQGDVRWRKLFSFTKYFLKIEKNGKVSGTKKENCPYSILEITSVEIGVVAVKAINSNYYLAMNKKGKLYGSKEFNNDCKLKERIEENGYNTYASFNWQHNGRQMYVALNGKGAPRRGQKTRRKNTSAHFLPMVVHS
Neurogenic locus notch homolog protein 3 (Homo sapiens), sequence (Q9UM47 whole entry, looked up): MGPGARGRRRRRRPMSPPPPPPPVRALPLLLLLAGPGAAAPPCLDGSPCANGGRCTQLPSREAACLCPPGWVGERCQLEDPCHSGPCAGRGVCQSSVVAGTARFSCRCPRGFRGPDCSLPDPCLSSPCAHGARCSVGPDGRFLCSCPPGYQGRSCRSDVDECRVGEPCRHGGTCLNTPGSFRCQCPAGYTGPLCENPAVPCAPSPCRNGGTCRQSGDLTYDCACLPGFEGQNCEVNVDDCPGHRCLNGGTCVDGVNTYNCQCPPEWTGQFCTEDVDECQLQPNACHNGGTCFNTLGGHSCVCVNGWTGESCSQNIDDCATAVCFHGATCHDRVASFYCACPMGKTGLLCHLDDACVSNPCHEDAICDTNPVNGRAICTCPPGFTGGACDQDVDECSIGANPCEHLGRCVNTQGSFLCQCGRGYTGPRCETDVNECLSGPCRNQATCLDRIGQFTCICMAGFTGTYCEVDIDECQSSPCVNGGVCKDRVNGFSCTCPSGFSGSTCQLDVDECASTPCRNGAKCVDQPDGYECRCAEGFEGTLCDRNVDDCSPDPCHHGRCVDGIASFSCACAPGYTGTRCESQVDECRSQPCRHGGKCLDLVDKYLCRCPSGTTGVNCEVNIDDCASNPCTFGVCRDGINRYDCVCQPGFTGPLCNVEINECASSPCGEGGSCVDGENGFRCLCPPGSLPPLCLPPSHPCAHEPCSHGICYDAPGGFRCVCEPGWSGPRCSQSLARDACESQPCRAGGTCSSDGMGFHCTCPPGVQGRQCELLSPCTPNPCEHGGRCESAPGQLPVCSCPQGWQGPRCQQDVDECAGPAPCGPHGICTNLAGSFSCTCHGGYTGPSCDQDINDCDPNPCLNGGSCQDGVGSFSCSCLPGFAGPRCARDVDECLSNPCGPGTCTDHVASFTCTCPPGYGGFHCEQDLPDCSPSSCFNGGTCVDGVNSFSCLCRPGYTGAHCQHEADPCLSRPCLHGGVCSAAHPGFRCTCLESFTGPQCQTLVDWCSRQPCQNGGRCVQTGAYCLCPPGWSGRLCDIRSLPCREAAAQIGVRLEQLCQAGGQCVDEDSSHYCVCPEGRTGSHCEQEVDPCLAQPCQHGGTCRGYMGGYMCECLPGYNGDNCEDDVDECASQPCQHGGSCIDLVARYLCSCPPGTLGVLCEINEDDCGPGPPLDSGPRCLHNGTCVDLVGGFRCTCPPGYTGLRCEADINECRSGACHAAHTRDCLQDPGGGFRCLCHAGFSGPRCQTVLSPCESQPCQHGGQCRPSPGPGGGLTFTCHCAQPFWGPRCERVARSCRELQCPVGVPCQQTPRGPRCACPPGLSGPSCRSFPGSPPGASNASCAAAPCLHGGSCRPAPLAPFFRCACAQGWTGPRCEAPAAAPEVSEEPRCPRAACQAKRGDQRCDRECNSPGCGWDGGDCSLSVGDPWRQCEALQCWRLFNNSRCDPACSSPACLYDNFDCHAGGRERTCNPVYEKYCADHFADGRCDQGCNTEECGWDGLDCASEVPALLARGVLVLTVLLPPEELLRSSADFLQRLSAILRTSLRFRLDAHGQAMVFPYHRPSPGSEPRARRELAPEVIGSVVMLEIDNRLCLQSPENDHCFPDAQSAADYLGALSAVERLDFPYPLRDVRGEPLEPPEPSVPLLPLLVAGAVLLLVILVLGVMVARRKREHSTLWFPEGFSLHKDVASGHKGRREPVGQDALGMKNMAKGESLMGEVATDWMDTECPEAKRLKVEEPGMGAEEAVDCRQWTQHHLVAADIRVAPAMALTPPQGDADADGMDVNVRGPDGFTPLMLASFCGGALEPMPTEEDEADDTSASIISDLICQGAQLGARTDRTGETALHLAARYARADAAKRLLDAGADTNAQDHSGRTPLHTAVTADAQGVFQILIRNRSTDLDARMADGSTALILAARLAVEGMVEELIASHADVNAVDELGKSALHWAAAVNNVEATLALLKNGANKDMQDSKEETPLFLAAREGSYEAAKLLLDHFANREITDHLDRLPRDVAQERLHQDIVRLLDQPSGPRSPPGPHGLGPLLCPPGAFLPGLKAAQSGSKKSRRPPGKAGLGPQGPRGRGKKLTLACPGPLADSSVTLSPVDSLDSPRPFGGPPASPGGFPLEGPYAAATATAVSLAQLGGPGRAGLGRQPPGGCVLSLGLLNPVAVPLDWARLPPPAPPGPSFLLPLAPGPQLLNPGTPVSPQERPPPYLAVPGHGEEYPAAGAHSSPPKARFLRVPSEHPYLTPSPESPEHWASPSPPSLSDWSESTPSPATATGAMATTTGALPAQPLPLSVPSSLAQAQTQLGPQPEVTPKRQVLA
Epidermal growth factor receptor (Homo sapiens), sequence (P00533 whole entry, looked up): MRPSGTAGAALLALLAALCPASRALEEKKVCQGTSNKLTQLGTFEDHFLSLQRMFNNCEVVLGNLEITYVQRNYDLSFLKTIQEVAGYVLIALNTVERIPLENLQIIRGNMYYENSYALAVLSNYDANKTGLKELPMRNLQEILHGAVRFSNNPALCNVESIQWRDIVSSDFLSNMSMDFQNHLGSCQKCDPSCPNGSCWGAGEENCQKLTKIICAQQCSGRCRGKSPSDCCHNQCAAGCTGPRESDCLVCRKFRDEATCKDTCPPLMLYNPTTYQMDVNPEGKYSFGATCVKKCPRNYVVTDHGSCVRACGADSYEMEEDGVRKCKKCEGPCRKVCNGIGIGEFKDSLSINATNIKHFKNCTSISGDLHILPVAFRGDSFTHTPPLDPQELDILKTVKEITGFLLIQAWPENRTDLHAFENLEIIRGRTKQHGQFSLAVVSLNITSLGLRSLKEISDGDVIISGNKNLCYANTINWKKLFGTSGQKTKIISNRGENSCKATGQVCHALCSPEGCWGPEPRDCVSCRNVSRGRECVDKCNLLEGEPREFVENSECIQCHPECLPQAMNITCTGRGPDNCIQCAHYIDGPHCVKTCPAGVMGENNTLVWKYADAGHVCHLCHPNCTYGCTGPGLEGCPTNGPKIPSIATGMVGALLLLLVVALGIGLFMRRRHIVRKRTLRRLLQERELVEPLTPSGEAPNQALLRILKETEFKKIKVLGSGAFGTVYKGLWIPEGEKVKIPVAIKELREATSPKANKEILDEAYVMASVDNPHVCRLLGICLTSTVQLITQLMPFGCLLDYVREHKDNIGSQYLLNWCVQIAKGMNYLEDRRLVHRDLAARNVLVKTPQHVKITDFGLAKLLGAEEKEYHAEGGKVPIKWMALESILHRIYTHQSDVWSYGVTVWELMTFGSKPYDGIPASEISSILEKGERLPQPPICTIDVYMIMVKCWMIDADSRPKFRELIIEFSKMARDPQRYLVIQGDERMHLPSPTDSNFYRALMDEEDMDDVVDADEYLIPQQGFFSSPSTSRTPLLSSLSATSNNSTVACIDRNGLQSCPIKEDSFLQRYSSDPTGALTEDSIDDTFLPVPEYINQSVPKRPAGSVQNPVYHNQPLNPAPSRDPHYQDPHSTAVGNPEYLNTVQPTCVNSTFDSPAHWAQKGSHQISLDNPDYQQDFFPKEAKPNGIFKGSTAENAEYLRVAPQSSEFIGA
Follistatin-related protein 3 (Homo sapiens), sequence (O95633 whole entry, looked up): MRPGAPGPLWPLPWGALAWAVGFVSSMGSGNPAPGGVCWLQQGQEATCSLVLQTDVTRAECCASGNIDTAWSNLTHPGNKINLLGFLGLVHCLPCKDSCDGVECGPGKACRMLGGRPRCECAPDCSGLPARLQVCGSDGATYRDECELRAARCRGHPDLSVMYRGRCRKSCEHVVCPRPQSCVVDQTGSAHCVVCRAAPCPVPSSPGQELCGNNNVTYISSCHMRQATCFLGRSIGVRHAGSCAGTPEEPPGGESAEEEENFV
Torsin-1A-interacting protein 2 (Homo sapiens), sequence (Q8NFQ8 whole entry, looked up): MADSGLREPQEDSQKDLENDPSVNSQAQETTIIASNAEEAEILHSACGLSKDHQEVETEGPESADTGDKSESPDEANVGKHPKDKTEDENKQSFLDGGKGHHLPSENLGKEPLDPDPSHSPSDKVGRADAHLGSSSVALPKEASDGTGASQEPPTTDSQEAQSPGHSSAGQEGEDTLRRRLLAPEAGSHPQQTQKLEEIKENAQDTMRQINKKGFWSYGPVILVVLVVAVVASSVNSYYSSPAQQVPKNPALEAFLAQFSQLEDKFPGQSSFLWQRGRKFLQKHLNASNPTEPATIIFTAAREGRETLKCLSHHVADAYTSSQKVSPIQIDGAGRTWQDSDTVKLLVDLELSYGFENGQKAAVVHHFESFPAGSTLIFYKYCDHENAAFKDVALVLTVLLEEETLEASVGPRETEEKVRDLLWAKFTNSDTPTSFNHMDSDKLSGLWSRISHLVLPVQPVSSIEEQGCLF

For the compound `C=C(COC)C(=O)CC[C@@H](OC(=O)c1cccnc1)c1ccc(OCCO)cc1`, the composite z-score was 1.2 in experiment [1]; 0.204 in experiment [5]; 0.0047 in experiment [7]; 0.992 in [8]; 0.431 in [9]; 0.167 in experiment [10]. Besides, the composite z-score came to 0.872 in [11]; 0.131 in [12]; 0.423 in [13]; 1.55 in experiment [15]; 0.328 in experiment [16]; 0.338 in experiment [17]. Also, the figures for the composite z-score in [18], in experiment [19] and in experiment [20] were 0.847, 0.922 and 1.26, respectively. Moreover, the z-score in experiment [2] is -10.9 (active); in [3], -20.4 (active); in experiment [4], -3.62 (inactive); in experiment [6] it was -0.653 (inactive); in experiment [14], -0.853 (inactive).

For `COc1cc(OC)c(C(O)C2C=CC3C(=O)N(c4ccccc4)C(=O)C3N2Nc2ccccc2)cc1Br` (stereo not given), the composite z-score in [1] was 1.2; in experiment [5] it was 2.53; in experiment [7], 0.167; in experiment [8], 0.0401; in [9], 0.862; in experiment [10], -0.0828. Also, the composite z-score in experiment [11] was 1.53; in experiment [12], 0.184; in experiment [13], 0.612; in experiment [15], 0.247; in [16] it was 0.176; in [17], -0.487. Besides, the figures for the composite z-score in experiment [18], in experiment [19] and in experiment [20] were 0.39, -0.386 and 0.791, respectively. The z-score was -0.465 (inactive) in experiment [2]; 1.09 (inactive) in experiment [3]; 0.326 (inactive) in experiment [4]; -0.604 (inactive) in experiment [6]; 0.528 (inactive) in [14].

Take `COC(=O)c1c2oc(c1C(=O)OC)C(=O)N(C)Cc1cn(nn1)C[C@H](Cc1ccccc1)NC(=O)N[C@H](CO)CC2`: the composite z-score in experiment [1] is -0.929; in [5], -0.609; in experiment [7], -0.174; in [8] it was -0.244; in [9] it was 0.15; in experiment [10], -0.154. The composite z-score was -0.595 in experiment [11]; -0.349 in [12]; -0.264 in [13]; -0.591 in [15]; -0.94 in experiment [16]; -0.694 in experiment [17]. The composite z-score in [18] was -0.269; in experiment [19] it was -0.316; in [20], -0.0248. Besides, the z-score in [2] is 1.23 (inactive); in experiment [3], 0.914 (inactive); in [4] it was 0.556 (inactive); in [6], -0.666 (inactive); in experiment [14], 0.322 (inactive).

For the compound `COc1cc(OC)c(C(O)C2C=CC3C(=O)N(C)C(=O)C3N2NC(=O)OC(C)(C)C)cc1Br` (stereo not given), the composite z-score turned out to be 1.54 in experiment [1]; 3.39 in [5]; 0.368 in [7]; 0.137 in experiment [8]; 1.02 in [9]; 0.128 in experiment [10]. The composite z-score worked out at 1.07 in [11]; 0.993 in [12]; 1.15 in experiment [13]; 1.32 in experiment [15]; 1.33 in [16]; 0.26 in experiment [17]. The composite z-score is 1.41 in [18], 0.057 in experiment [19] and 0.594 in [20]. Also, the z-score in experiment [2] was 0.24 (inactive); in experiment [3] it was -0.324 (inactive); in experiment [4] it was 0.828 (inactive); in [6], -0.188 (inactive); in experiment [14] it was 1.51 (inactive).

Regarding `CN(C)C(=O)C1N=C(c2ccc(OCCCO)cc2)N(c2ccccc2)O1` (stereo not given), the composite z-score is 1.56 in [1]; 1.72 in experiment [5]; -0.244 in experiment [7]; 1.41 in experiment [8]; 1.05 in experiment [9]; 0.123 in experiment [10]. Further, the composite z-score in experiment [11] was 1.22; in experiment [12] it was 0.0309; in [13], -0.0552; in [15], 1.5; in [16], 1.13; in experiment [17], 0.662. The values for the composite z-score in experiment [18], in experiment [19] and in [20] were 0.739, 0.726 and -0.319, respectively. Moreover, the z-score was -0.0944 (inactive) in experiment [2]; -1.17 (inactive) in experiment [3]; -0.582 (inactive) in experiment [4]; 1.15 (inactive) in experiment [6]; -1.06 (inactive) in experiment [14].
